Results published in PubChem BioAssay AID756 (University of Pittsburgh Molecular Library Screening Center, 2007).
The list shows a part of the results.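 The calls were made as follows: active = both duplicate runs show 50% or greater inhibition; inconclusive = only one duplicate run shows over 50% inhibition; inactive = both runs show under 50% inhibition.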

experiment: false signal in post-reaction Plk1 detection – biochemical, TR-FRET, compound added post-reaction, artefact control for Plk1 kinase inhibitor project (AID 756); conditions: Plk1 TR-FRET assay interference, at 10 µM, stronger effect = higher value;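 also: 0% = DMSO max control and 100% = H-89 min control inhibited reaction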

Inhibition (interference), inactive:
CC1CN(c2cc(=O)n(Cc3ccc(F)cc3)c(=O)[nH]2)CC(C)O1 (stereo unspecified) -49.5%
COc1ccc(-c2nc(CS(=O)CC(=O)NCc3cccnc3)c(C)o2)cc1OC (stereo unspecified) -52.6%
O=C(Nc1cccc(F)c1)c1ccc(S(=O)(=O)N2CCCC2)cc1 -44.8%
C[N+]1(CCNC(=O)/C=N/O)CCCCC1 -46.6%
Cc1ccnc(N2C(=O)c3ccccc3C2Nc2ccc3c(c2)OCCO3)c1 (stereo unspecified) -50.1%
CC1CSc2nnc(CCc3ccccc3)n21 (stereo unspecified) -58.9%
